PubChem BioAssay
Calls of active or inactive are those of the source.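 How the source made its calls, unless noted: active means viability at or below 30% in both replicate assays; inconclusive means viability at or below 30% in just one of the two assays; inactive means the rest.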

Experiments:
[1] = Her2 expression decrease, cell viability multiplex – SKBR3 breast tumor cells, AlphaScreen, ATP viability, primary screen (AID 461;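 active means Her2 level under about 52% in both replicate screens, with viability over 70% of control, limit read from the data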;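 on Her2 level: lower value means less Her2 protein in the cells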;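 on viability: percent of carrier control wells set as 100% viability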); conditions: SKBR3 Her2 protein level, 18-24 h, measured here: SKBR3 viability, ATP luminescence, at 10 µM
[2] = target: Receptor tyrosine-protein kinase erbB-2 (Homo sapiens) (UniProt P04626); assay: as above; conditions: 18-24 h, at 10 µM, stronger effect = lower value
[3] = reduced viability of SK-BR-3 breast cancer cells – cell-based, 24 h, human, pilot screen (AID 572;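 active means viability at or below 10% of carrier control in both of two separate runs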;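 further: compound exposure lasted between 18 and 24 h rather than exactly 24 h; 100% = carrier-treated control wells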); conditions: SK-BR-3 viability, CellTiter-Glo luminescence, at 10 µM, stronger effect = lower value
[4] = HUVEC growth inhibition – cell-based, human, primary screen (AID 575); conditions: HUVEC proliferation, CellTiter-Glo luminescence, 72 h; at 10 µM; stronger effect = lower value;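 further: 100% = median of untreated cell wells with 0.1% DMSO on each plate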
[5] = MRP1 drug-resistance reversers in H69AR cells – cell-based, doxorubicin co-treatment, pilot screen (AID 601;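 active means viability loss from added drug above about 55%, and viability with drug at most 40%, in both replicates, limit read from the data, passing the limit was not always enough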); conditions: CellTiter-Glo, 72 h, at 10 µM; for differential viability (reversal): stronger effect = higher value
[6] = yeast transport mutant growth inhibition pilot in 384-well plates, post-Golgi transport modulator project (AID 636; in the data active means inhibition above about 31%); conditions: absorbance 615 nm, about 18 h, stronger effect = higher value
[7] = growth suppression of yeast trafficking mutant, preliminary HTS, modulators of trafficking downstream of Golgi apparatus project, 1536-format plate, OD 615 nm (AID 637; in the data active means inhibition above about 30%); conditions: yeast transport mutant growth, absorbance 615 nm, 18 h; stronger effect = higher value
[8] = H69AR cells + 2 uM doxorubicin, measured here: viability with 2 uM doxorubicin, stronger effect = lower value
[9] = H69AR cells, compound alone cytotoxicity

Sequence of Receptor tyrosine-protein kinase erbB-2 (Homo sapiens) (P04626 whole entry, looked up): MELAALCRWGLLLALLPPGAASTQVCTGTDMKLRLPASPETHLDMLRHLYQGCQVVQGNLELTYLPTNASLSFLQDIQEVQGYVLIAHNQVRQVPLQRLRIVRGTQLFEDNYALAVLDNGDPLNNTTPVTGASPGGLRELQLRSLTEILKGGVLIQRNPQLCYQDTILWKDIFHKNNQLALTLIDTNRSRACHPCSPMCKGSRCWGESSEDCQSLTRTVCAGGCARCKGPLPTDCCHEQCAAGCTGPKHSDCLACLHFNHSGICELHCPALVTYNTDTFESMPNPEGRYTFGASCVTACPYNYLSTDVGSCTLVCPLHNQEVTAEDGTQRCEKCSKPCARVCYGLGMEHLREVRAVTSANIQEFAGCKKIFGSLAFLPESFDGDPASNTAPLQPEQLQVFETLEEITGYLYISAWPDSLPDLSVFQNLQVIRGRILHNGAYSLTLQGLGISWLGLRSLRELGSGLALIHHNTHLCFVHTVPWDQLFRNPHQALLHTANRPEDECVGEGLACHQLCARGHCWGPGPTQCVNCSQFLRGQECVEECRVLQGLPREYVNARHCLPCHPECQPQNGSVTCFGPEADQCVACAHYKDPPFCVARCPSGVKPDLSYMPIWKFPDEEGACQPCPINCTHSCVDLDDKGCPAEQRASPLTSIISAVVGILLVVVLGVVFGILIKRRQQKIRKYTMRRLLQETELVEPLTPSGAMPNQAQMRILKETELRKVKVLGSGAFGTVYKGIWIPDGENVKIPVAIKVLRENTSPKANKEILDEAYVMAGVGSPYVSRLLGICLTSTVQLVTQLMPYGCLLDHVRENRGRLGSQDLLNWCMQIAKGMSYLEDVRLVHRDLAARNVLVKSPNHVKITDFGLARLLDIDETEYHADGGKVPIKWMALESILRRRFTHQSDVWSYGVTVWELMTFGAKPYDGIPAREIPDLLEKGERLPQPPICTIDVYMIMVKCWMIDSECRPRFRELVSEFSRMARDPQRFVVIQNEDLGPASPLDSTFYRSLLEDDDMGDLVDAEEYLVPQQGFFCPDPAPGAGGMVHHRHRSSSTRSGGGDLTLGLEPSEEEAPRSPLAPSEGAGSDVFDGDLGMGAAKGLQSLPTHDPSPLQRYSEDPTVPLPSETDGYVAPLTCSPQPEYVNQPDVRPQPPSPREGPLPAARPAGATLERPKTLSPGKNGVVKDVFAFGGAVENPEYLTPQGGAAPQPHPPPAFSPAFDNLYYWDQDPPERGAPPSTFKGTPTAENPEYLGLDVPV

Compound	viability [1] [%]	Her2 level [2]	viability [3]	viability [4]	differential viability (reversal) ([5]; H69AR cells + 2 uM doxorubicin)	viability [5, 8] [%]	viability [5, 9] [%]	inhibition [6]	inhibition [7]
COC(=O)c1ccccc1S(=O)(=O)N(Cc1cc2cc3c(cc2[nH]c1=O)OCO3)C1CCCCC1	83	98.5% (inactive)	83% (inactive)	82.6% (inactive)	-7.41% (inactive)	67.4	60	4.74% (inactive)	-2% (inactive)
C=CCn1c(COc2ccc(Cl)cc2)nnc1SCC(=O)N1CC(=O)Nc2ccccc21	92	76.5% (inactive)	92% (inactive)	65.5% (inactive)	-10.9% (inactive)	73.5	62.7	-5.2% (inactive)	-3.02% (inactive)
Cc1ccc(NC(=O)COS(=O)c2ccc(C)cc2)cc1 (configuration not stated)	97	95.5% (inactive)	97% (inactive)	69% (inactive)	-2.71% (inactive)	41.3	38.6	-1.69% (inactive)	-0.63% (inactive)
CCn1cc(C(=O)OCC(=O)OC2CC(C)CCC2C(C)C)c(=O)c2ccc(C)nc21 (configuration not stated)	94.5	67.5% (inactive)	94.5% (inactive)	35.3% (inactive)	-1.67% (inactive)	46.3	44.7	78.4% (active)	-1.45% (inactive)
COc1ccc(C(C)(C)C)cc1NC(=O)Nc1ccc2c(c1)OCO2	108	89.5% (inactive)	108% (inactive)	64.8% (inactive)	-12% (inactive)	57.2	45.3	-1.18% (inactive)	23.4% (inactive)
CCCCCSc1nc2c(cnn2-c2ccccc2)c(=O)[nH]1	99	93.5% (inactive)	99% (inactive)	45.2% (inactive)	-3.82% (inactive)	50.1	46.3	-5.26% (inactive)	-0.17% (inactive)
CCOC(=O)c1ccc(N2C(=O)CC(Sc3nnc(C)s3)C2=O)cc1 (configuration not stated)	103	100% (inactive)	103% (inactive)	102% (inactive)	4.82% (inactive)	46.2	51	-8.4% (inactive)	-6.67% (inactive)
O=C(CSc1nnc2scc(-c3ccccc3)n12)Nc1nsc(-c2ccccc2)n1	82.5	78% (inactive)	82.5% (inactive)	70.3% (inactive)	-14.1% (inactive)	75.2	61.1	-6.53% (inactive)	0.48% (inactive)
O=C(Nc1ccc(F)cc1)N(Cc1ccco1)Cc1cc2cc3c(cc2[nH]c1=O)OCO3	86.5	90.5% (inactive)	86.5% (inactive)	58.7% (inactive)	35.4% (inactive)	19.6	55	-6.32% (inactive)	-12.8% (inactive)
Cc1ccc(S(=O)(=O)N2CCOCC2)cc1C(=O)Nc1ccc(-c2cn3ccsc3n2)cc1	80	80.5% (inactive)	80% (inactive)	58.7% (inactive)	-0.105% (inactive)	70.8	70.7	-2.63% (inactive)	-2.86% (inactive)
COc1ccc(C2=NOC(C(=O)Nc3cc(Br)ccc3O)C2)cc1OC (configuration not stated)	108	89% (inactive)	108% (inactive)	56.4% (inactive)	-10.5% (inactive)	70.6	60.1	-6.76% (inactive)	1.8% (inactive)
Cc1ccccc1OCCCN1C(=O)C(=O)c2cccc(C)c21	106	72% (inactive)	106% (inactive)	77.7% (inactive)	-16.4% (inactive)	49.4	33	2.56% (inactive)	-1.33% (inactive)
O=C(c1cc(-c2ccco2)nn1-c1cccc(Cl)c1)N1CCCCC1	111	84.5% (inactive)	111% (inactive)	95% (inactive)	-25.9% (inactive)	79.2	53.3	-2.24% (inactive)	-1.94% (inactive)
CCOc1cccc(-n2nnnc2-c2ccc(OC)cc2)c1	107	90% (inactive)	107% (inactive)	49.9% (inactive)	-47.9% (inactive)	60.4	12.5	-1.04% (inactive)	-4.6% (inactive)
Cc1nc2ccccc2c(=O)n1NC(=O)c1c(O)c2c(n(CC(C)C)c1=O)CCCC2	88.5	73.5% (inactive)	88.5% (inactive)	92% (inactive)	-17.2% (inactive)	66.3	49.1	-1.84% (inactive)	9.35% (inactive)
COc1cccc(Cn2c(-c3nonc3N)nc3ccccc32)c1	93.5	82% (inactive)	93.5% (inactive)	58.2% (inactive)	-46.7% (inactive)	62.7	16	-2.6% (inactive)	-2.06% (inactive)
CCOC(=O)c1sc(NC(=O)c2c(C)nn(Cc3ccccc3)c2C)cc1C	82.5	90.5% (inactive)	82.5% (inactive)	44.6% (inactive)	-8.76% (inactive)	46.8	38.1	-10% (inactive)	-4.92% (inactive)

Compound	viability [1] [%]	Her2 level [2]	viability [3]	viability [4]	differential viability (reversal) ([5]; H69AR cells + 2 uM doxorubicin)	viability [5, 8] [%]	viability [5, 9] [%]	inhibition [6]	inhibition [7]
C=C(C)COc1ccc(-c2nc(N)ncc2Oc2ccccc2OCC)c(O)c1	79	84.5% (inactive)	79% (inactive)	85.5% (inactive)	-12.4% (inactive)	51.6	39.1	-0.66% (inactive)	24.4% (inactive)
CCOC(=O)c1c(NC(=O)Cn2c(C)nc3ccccc32)sc2c1CCC2	107	107% (inactive)	107% (inactive)	63% (inactive)	3.14% (inactive)	54.7	57.8	-4.53% (inactive)	-0.97% (inactive)
COc1ccc(CC(=O)NCc2cccs2)cc1	90	103% (inactive)	90% (inactive)	60.6% (inactive)	-17.3% (inactive)	77.9	60.5	-4% (inactive)	-8.03% (inactive)
Cc1ccc(/C=c2\s/c(=C(/C#N)C(=O)N3CCCC3)n(Cc3ccco3)c2=O)s1	87.5	79% (inactive)	87.5% (inactive)	59.3% (inactive)	15.8% (inactive)	28.1	43.9	-1.95% (inactive)	1.9% (inactive)
C=CCn1c(N)c(C(=O)OC(C)(C)C)c2nc3ccccc3nc21	102	90.5% (inactive)	102% (inactive)	70.5% (inactive)	-15.9% (inactive)	66.7	50.8	0.66% (inactive)	1.94% (inactive)
CCOC(=O)c1oc2ccccc2c1NC(=O)c1cccc(OC)c1OC	96.5	100% (inactive)	96.5% (inactive)	51% (inactive)	-68.6% (inactive)	88.2	19.6	-2.99% (inactive)	-2.22% (inactive)
CCOC(=O)c1c(C)[nH]c(C(=O)COC(=O)c2ccc(F)c(S(=O)(=O)N3CCOCC3)c2)c1C	88.5	79.5% (inactive)	88.5% (inactive)	62.4% (inactive)	11.4% (inactive)	52.5	63.9	-5.47% (inactive)	-1.97% (inactive)
Cc1ccc2c(C)nc(Nc3nc(CSc4nnnn4-c4ccccc4)cc(=O)[nH]3)nc2c1	98	80% (inactive)	98% (inactive)	48.6% (inactive)	-27.3% (inactive)	78	50.7	-5.47% (inactive)	1.31% (inactive)
Cc1c(NC(=O)c2ccc(=O)oc2)c(=O)n(-c2ccccc2)n1C	96.5	89% (inactive)	96.5% (inactive)	90.9% (inactive)	-18.7% (inactive)	67.2	48.5	-4.8% (inactive)	-0.32% (inactive)
COc1ccc(N2CCN(Cc3cc(=O)oc4cc(C)c(Cl)c(C)c34)CC2)cc1	93.5	83.5% (inactive)	93.5% (inactive)	84.1% (inactive)	-1.03% (inactive)	75.8	74.8	-7.33% (inactive)	1.9% (inactive)
N#Cc1c(N)nc(SCc2ccncc2)c(C#N)c1-c1cccs1	98.5	71% (inactive)	98.5% (inactive)	79% (inactive)	37.4% (inactive)	14.9	52.3	-0.53% (inactive)	7.74% (inactive)
c1ccc2c(-c3nc(C4CCCCC4)no3)cc(-c3ccncc3)nc2c1	72.5	69% (inactive)	72.5% (inactive)	66.6% (inactive)	-5.85% (inactive)	49.4	43.6	45.3% (active)	8.23% (inactive)
Cc1ccccc1OCC(O)CN (configuration not stated)	74	90% (inactive)	74% (inactive)	15.3% (active)	-5.69% (inactive)	25	19.3	3.64% (inactive)	-6.03% (inactive)
OC(CN1CCOCC1)Cn1c(-c2cccc(Cl)c2)nc2ccccc21 (configuration not stated)	100	80% (inactive)	100% (inactive)	54.4% (inactive)	-47.5% (inactive)	66	18.5	-6.75% (inactive)	-1.11% (inactive)
CCOC(=O)c1c(C)oc2c1c(C(c1ccncc1)N1CCOCC1)c(O)c1ccccc12 (configuration not stated)	104	85% (inactive)	104% (inactive)	9.39% (active)	-5.27% (inactive)	6.38	1.11	-0.13% (inactive)	-3.49% (inactive)
N#CC1=C(SCC(=O)NC23CC4CC(CC(C4)C2)C3)NC(=O)C(C#N)C12CCCCC2 (configuration not stated)	74	76% (inactive)	74% (inactive)	54.1% (inactive)	-5.21% (inactive)	41	35.8	-5.48% (inactive)	-5.4% (inactive)
